Screens deposited in PubChem BioAssay by National Center for Advancing Translational Sciences (NCATS).
In the library only some 12% were active in any assay of this set; here they are far more common.
HP1b binding inh: HTS for Inhibitors of HP1-beta Chromodomain Interactions with Methylated Histone Tails; 390,000 tested, 0.56% active; Potency, µM (doses to about 114 µM), for inactives: top-dose activity change, negative = inhibition, most hits filed as inhibitors; AlphaScreen HP1-beta / biotin-H3K9me3 peptide binding; Chromobox protein homolog 1 (Homo sapiens), P83916; AID 540317, 2011; also: nearly all actives have a fitted effect of over 70% in size
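HP1-beta protein (50 nM final) preincubated 30 min at room temperature with biotinylated H3(1-18)K9me3 peptide (50 nM) in PBS pH 7.4, 0.01% Tween-20, then compound added for 30 min. AlphaScreen streptavidin donor/nickel chelate acceptor beads (10 ug/mL final), 30 min dark, luminescence read.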
L3MBTL1 inh: qHTS Assay for the Inhibitors of L3MBTL1 | AID 485360, 2010 | 230,000 tested, 0.66% active | AlphaScreen L3MBTL1–H3K9me1 peptide binding | Lethal(3)malignant brain tumor-like protein 1 (Homo sapiens), Q9Y468 | Potency, µM (titrated, usually from 57.1 µM), inactives show at the highest dose activity, negative = inhibition, most hits filed as inhibitors; also: % is scaled to controls: 0 for no effect and ±100 for the full control effect; nearly all actives have a fitted effect of over 60% in size
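L3MBTL1 50 nM + b-AHA-H3(1-15)K9me1 75 nM, 30 min RT; compound added, 30 min RT; streptavidin donor/Ni-chelate acceptor beads 10 ug/mL each final, 30 min RT dark; AlphaScreen read.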
Sfp inh: qHTS Assay for Inhibitors of Bacillus subtilis Sfp phosphopantetheinyl transferase (PPTase); Biochemical Sfp PPTase activity, qHTS; AID 1490, 2009; Potency, µM, for the others: largest response in the series, negative = inhibition, usual class: inhibitors; 310,000 tested, 3.5% active;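 also: the enzyme is Sfp with the accession as filed and its product quenches rhodamine fluorescence; 0% = enzyme reaction without inhibitor and -100% = no enzyme wells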
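With Hepes-Na pH 7.6 buffer containing 10 mM MgCl2, Sfp (15 nM) modified BHQ-2-YbbR (12.5 uM) using rhodamine-CoA (5 uM). Two reads 30 minutes apart at 525/598 nm yielded each well's rate.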
G9a inh: qHTS Assay for Inhibitors of Histone Lysine Methyltransferase G9a; Histone-lysine N-methyltransferase EHMT2 (Homo sapiens), Q96KQ7; G9a H3K9 monomethylation, AlphaScreen, 2 h; Potency, µM (series often up to 102 µM), without a hit: at the highest dose activity, negative = inhibition, hits mostly inhibitors; 350,000 tested, 8.8% active; also: % is scaled to controls: 0 for no effect and ±100 for the full control effect; nearly all actives have a fitted effect of over 75% in size
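Readings reflect AlphaScreen signal from monomethyl-H3K9 antibody detection. HMT at 20 nM; substrate b-H3K9 500 nM; cofactor SAM 20 uM; 2 h RT reaction; compounds tested as titrations in qHTS with 15 min preincubation.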
BAZ2B inh: qHTS Assay for Inhibitors of BAZ2B; AID 504333, 2011; Potency, µM (titrated, usually from 114 µM), for inactives: at the top dose activity change, negative = inhibition, usual class: inhibitors; Bromodomain adjacent to zinc finger domain protein 2B (Homo sapiens), Q9UIF8; AlphaScreen BAZ2B-H3K14Ac peptide displacement; 360,000 tested, 4.4% active; also: % is scaled to controls: 0 for no effect and ±100 for the full control effect; nearly all actives have a fitted effect of over 60% in size
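AlphaScreen displacement: compounds (up to 110uM) incubated 30 min at room temperature with a preformed 50 nM BAZ2B/50 nM biotinylated H3K14Ac peptide complex in PBS pH 7.4 with Tween-20. Donor and acceptor beads at 10 ug/mL final added, 20 min light-protected before reading.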
JMJD2A Tudor: qHTS Assay for Inhibitors of JMJD2A-Tudor Domain. Lysine-specific demethylase 4A (Homo sapiens), O75164. AlphaScreen JMJD2A-Tudor / H3K4me3 peptide binding. Potency, µM (titrated, usually from 114 µM), for inactives: at the top dose activity change, negative = inhibition, hits mostly inhibitors. 390,000 tested, 4.4% active; also: % is scaled to controls: 0 for no effect and ±100 for the full control effect; nearly all actives have a fitted effect of over 50% in size
The depositor's hits bear a star; u = inconclusive; x = not tested or not shown; [ ] = another dose, or the depositor's remark. Calls follow the shape of the dose curve; as a rule, active = well fitted curve in the direction sought with a large enough effect; inconclusive = small, poorly fitted or top-dose-only effect, or another doubt; inactive = no such curve, though single readings can be large; an effect the other way counts as inactive or inconclusive. Potency is read from the fitted curve at half-maximal effect.

SMILES | HP1b binding inh | L3MBTL1 inh | Sfp inh | G9a inh | BAZ2B inh | JMJD2A Tudor
O=C(NCc1ccco1)/C(=C/c1ccc(C(F)(F)F)cc1)c1nc2ccccc2[nH]1 | 37% | -4% | u | 16µM* | -10% | -24%
Cn1nnc(NC(=O)c2ccccc2)n1 | 52% | 10% | 11% | 16%[59 µM] | 1% | -1%
COc1ccc(NC(=O)c2cc(C3CC3)on2)c(OC)c1 | 60% | -9% | -4% | 45µM* | 7% | 1%
N#CC1=C(c2ccccc2)/C(=C/c2ccccc2)OC1=O | u | x | u | 13µM* | 22µM* | u
CCn1cc(C(=O)N2CCN(c3cccc(Cl)c3)CC2)c(=O)c2cc(S(=O)(=O)N3CCC(C)CC3)ccc21 | 1% | x | x | u | x | -34%
Cc1ccc(NC(=S)NC(=O)c2cncc(Br)c2)c(C)c1 | 49% | x | x | x | x | -11%
CCCOc1cccc(C2C(C(=O)c3ccc(C)o3)=C(O)C(=O)N2c2nc(C)c(C(C)=O)s2)c1 (stereo not drawn) | 8% | x | -19% | 16µM* | 56µM* | -27%
Cc1nc2ncnn2c(N2CCN(C(c3ccccc3)c3ccccc3)CC2)c1C | 1% | x | 79µM* | u | u | u
COc1ccc(S(=O)(=O)Nc2ccccc2N2CCOCC2)cc1[N+](=O)[O-] | 2% | x | u | x | -30% | -23%
Cc1ccc(NC(=O)c2nc3nccc(C)n3n2)c(C)c1 | 23% | 47% | 13% | 5% | -4% | 2%
NC(=O)c1ccc(Oc2cccc3cccnc23)c([N+](=O)[O-])c1 | 21% | -3% | 11% | 24% | -14% | -13%
Cc1ccccc1-c1cncnc1NCc1cccnc1 | x | x | 79µM* | -6%[0.501 µM] | x | x
Cc1noc(C)c1NC(=O)Nc1ccc2c(c1)C(=O)N([C@H](C)CO)C[C@H](C)[C@@H](CN(C)C(=O)Nc1c(C)noc1C)O2 | 44% | 10% | x | x | x | -8%
Cc1ccc(C(=O)NC(=S)NNC(=O)c2ccc([N+](=O)[O-])cc2)cc1 | 3% | 4%[2.29 µM] | 14% | 24%[0.501 µM] | 0% | -28%
COc1cc(NC(=O)Nn2cnnc2)cc(OC)c1OC | 3% | x | 21% | 45µM* | 3% | -10%
Cc1ccc(C)c(N2CCN(S(=O)(=O)c3ccc(F)c(C(=O)Nc4ccc(Cl)cc4Cl)c3)CC2)c1 | 25% | x | x | 5%[59 µM] | 1% | -15%
NC(=O)c1ccc(NC(=O)CSc2nncn2-c2ccccc2)cc1 | 22% | x | 4% | 22µM* | -2% | -6%
COc1ccccc1NC(=O)Nc1nc(CC(=O)Nc2ccc(N(C)C)cc2)cs1 | 40µM* | u | x | 11µM* | 13µM* | 25µM*
Cc1ccc(NC(=O)c2c(C)nn(-c3ccccc3)c2-n2cccc2)c(Cl)c1 | 27% | x | x | 14%[59 µM] | -1% | -10%
O=C1c2ccccc2C(Nc2ccccc2)N1Cc1ccc2c(c1)OCO2 (stereo not drawn) | -5% | x | 2% | u | -31% | -29%
COC(=O)C1=C(C)N(Cc2ccccc2)C(=NCc2ccc(OC)cc2)N[C@H]1c1cccc(F)c1 | 0% | -7% | -7% | 79µM* | u | u
COc1cc(-c2cc(C(=O)Nc3ccc(O)cc3)c3ccccc3n2)cc(OC)c1OC | -19% | -22% | 22µM* | 14µM* | -39% | -2%[11.4 µM]
CCCOC1CCCN(C(=O)c2cc(COc3ccc(-n4cncn4)cc3)on2)C1 (stereo not drawn) | 25% | x | 17% | x | -4% | -5%
COc1ccccc1OC(=O)c1cc2ccccc2oc1=O | 34% | -3% | 22% | 35% | 5% | -18%
